Laboratory results taken from PubChem BioAssay.
Activity calls are given as the source filed them.

What was measured:
[1] = biological target: Albumin (Bos taurus) (UniProt P02769); test: compounds binding labelled BSA control protein – biochemical, small-molecule microarray, Alexa647 label, 635/667 nm fluorescence, artefact control for SMM control protein annotation, profiling panel (AID 1118); conditions: BSA-A647 binding, fluorescence 635 nm, higher = more signal;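 also: score merges 667 nm emission intensity and signal-to-noise per printed compound spot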
Chain of Albumin (Bos taurus) (P02769 whole entry, looked up): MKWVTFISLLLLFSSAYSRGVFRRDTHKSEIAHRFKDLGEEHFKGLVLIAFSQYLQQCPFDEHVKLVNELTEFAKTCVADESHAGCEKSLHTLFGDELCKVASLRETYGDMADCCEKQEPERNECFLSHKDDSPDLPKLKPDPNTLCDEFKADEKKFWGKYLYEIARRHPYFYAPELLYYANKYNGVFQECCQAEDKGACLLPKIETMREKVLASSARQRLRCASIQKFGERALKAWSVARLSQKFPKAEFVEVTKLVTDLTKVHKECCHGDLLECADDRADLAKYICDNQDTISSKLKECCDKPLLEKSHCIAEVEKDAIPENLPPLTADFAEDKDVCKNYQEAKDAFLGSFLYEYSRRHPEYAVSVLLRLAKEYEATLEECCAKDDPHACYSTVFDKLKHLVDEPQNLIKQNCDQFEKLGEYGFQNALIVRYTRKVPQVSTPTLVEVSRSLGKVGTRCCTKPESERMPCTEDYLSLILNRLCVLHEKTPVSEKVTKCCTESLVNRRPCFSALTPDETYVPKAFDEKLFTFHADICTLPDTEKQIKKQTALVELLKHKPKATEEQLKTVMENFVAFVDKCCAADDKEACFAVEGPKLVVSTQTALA

[2] = probe aXIP binding to arrayed compounds – biochemical, NeuroSMM set, 635/667 nm fluorescence, primary screen (AID 1119); conditions: small-molecule microarray, higher = more signal, called active from +8 up or from −8 down;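 also: probe is the protein aXip251-270 applied at 1 µg/mL to compound-printed slides; binding of probe to printed compounds measured as 667 nm fluorescence plus signal to noise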
[3] = probe aNOTCH3 binding on compound microarray – biochemical, small-molecule microarray, 635/667 nm fluorescence, primary screen (AID 1120); conditions: higher = more signal;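 also: probe is a biotin-tagged antibody raised against NOTCH3 rather than NOTCH3 protein; score merges spot fluorescence near 667 nm with spot signal to noise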
[4] = probe aNOTCH2 binding on compound microarray – biochemical, small-molecule microarray, 635/667 nm fluorescence, primary screen (AID 1121); conditions: higher = more signal;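 also: score merges feature fluorescence read at 667 nm with its signal to noise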
[5] = biological target: Carbonic anhydrase 2 (Homo sapiens) (UniProt P00918); test: compounds binding carbonic anhydrase 2 – biochemical, small-molecule microarray, Alexa647-labelled CAII, profiling panel (AID 1122); conditions: CAII-A647 binding fluorescence, higher = more signal
[6] = COS7 lysate on small-molecule microarray, probe aHis, 635 nm (AID 1123); conditions: COS7 cell lysate, fluorescence, higher = more signal;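 also: z-score combines 667nm fluorescence intensity with signal-to-noise per printed compound spot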
[7] = probe aLAP1 signal on lysate-treated microarray – cell lysate, small-molecule microarray, COS7 lysate, primary screen (AID 1124); conditions: probe aLAP1, fluorescence, higher = more signal;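 also: lysate comes from COS7 cells expressing LAP1 and is applied at 0.3 µg/mL; score merges spot fluorescence near 667 nm with signal-to-noise over triplicate slides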
[8] = tested on: Sam68 (KHDRBS1); test: compounds binding KHDRBS1 protein – biochemical, small-molecule microarray, 635 nm fluorescence, primary screen (AID 1125); conditions: higher = more signal;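 also: score merges 667 nm channel intensity with signal to noise over triplicate slides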
[9] = tested on: Chordin-like protein 2 (CHRDL2); test: compounds binding chordin-like 2 – biochemical, small-molecule microarray, 635 nm fluorescence, primary screen (AID 1126); conditions: fluorescence 635 nm, higher = more signal;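 also: printed compound slides probed with Chrdl2 protein at 4 µg/mL for 1 h at 4 C; score merges 667 nm emission intensity with signal to noise over three replicate slides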
[10] = biological target: Concanavalin-A (Canavalia ensiformis) (UniProt P02866); test: compounds binding concanavalin A lectin – biochemical, small-molecule microarray, Alexa647 label, 635 nm, artefact control for SMM control protein annotation, primary screen (AID 1127); conditions: ConA-A647 binding fluorescence, higher = more signal;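 also: z combines 667 nm emission intensity with signal-to-noise across three replicate slides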
Chain of Concanavalin-A (Canavalia ensiformis) (P02866 whole entry, looked up): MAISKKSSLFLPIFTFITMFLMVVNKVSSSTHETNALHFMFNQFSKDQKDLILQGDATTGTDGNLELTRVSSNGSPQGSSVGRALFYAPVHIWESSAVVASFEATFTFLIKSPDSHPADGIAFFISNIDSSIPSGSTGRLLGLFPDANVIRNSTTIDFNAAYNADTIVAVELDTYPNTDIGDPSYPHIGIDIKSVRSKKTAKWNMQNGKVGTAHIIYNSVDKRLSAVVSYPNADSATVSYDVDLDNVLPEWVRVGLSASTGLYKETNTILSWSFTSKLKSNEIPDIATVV

[11] = compounds binding Alexa647 anti-His antibody – biochemical, small-molecule microarray, 635 nm fluorescence, artefact control for SMM control protein annotation, primary screen (AID 1128); conditions: higher = more signal;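 also: score merges feature fluorescence with signal-to-noise for each printed compound spot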
[12] = tested on: Human papillomavirus type 1a E7 protein (residues 1-88); test: HPV1a E7 small-molecule binders, primary screen, biochemical, small-molecule microarray, residues 1-88, 635 nm (AID 1129); conditions: small-molecule microarray binding, fluorescence 635 nm; higher = more signal
[13] = biological target: Focal adhesion kinase 1 (Homo sapiens) (UniProt Q05397); test: PTK2 protein binding on printed compound slides – biochemical, small-molecule microarray, 635/667 nm fluorescence, BSA, DTT, primary screen (AID 1130); conditions: 635 nm fluorescence, higher = more signal;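 also: composite of spot emission at 667 nm and signal to noise over triplicate slides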
Chain of Focal adhesion kinase 1 (Homo sapiens) (Q05397 whole entry, looked up): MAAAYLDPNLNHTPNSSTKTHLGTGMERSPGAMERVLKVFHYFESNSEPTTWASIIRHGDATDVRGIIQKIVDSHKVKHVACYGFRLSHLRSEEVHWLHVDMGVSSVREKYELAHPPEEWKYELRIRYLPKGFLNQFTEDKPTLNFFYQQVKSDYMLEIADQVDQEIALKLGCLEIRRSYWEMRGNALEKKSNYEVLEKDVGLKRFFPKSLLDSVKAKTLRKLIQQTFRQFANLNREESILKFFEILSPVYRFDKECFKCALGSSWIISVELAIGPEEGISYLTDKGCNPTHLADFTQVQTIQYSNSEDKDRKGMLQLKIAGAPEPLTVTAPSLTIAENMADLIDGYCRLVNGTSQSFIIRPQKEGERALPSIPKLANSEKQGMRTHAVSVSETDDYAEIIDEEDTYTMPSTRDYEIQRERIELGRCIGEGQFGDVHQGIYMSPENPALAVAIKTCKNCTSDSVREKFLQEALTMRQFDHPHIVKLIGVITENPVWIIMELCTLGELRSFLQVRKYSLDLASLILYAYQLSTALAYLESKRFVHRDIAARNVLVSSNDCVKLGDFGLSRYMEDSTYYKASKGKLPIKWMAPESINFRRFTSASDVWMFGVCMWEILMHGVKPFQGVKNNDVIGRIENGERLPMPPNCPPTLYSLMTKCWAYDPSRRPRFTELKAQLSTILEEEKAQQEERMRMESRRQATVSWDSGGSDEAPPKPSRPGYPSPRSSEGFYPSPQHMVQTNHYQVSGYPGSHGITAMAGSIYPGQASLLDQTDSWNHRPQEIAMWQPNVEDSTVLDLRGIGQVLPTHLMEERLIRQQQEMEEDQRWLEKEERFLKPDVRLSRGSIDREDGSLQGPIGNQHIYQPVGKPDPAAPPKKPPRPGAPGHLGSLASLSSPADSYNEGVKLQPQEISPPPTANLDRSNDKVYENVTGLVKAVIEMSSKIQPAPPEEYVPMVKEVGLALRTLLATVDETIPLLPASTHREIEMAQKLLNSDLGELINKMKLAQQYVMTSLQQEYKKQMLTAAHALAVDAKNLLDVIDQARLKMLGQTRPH

[14] = tested on: Fibrinogen (Alexa647-labelled); test: Alexa647-fibrinogen binding to printed small molecules – biochemical, small-molecule microarray, 635/667 nm fluorescence, artefact control for SMM control-protein annotation, profiling panel (AID 1131); conditions: fibrinogen-A647 binding fluorescence, higher = more signal;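 also: z-score merges 667 nm fluorescence with per-spot signal-to-noise over triplicate slides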
[15] = biological target: Follistatin (Homo sapiens) (UniProt P19883); test: FST protein binding to printed compounds – biochemical, small-molecule microarray, 635/667 nm fluorescence, primary screen (AID 1132); conditions: 635 nm fluorescence, higher = more signal
Chain of Follistatin (Homo sapiens) (P19883 whole entry, looked up): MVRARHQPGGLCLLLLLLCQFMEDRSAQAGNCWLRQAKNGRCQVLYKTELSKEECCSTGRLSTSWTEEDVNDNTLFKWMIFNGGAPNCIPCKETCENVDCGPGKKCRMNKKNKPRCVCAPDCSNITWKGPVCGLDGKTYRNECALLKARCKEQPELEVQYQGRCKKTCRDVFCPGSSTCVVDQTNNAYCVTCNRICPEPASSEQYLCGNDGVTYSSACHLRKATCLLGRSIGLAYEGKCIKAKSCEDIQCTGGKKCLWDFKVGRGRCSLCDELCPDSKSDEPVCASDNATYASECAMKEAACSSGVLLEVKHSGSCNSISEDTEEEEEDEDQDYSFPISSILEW

[16] = biological target: Fibroblast growth factor 2 (Homo sapiens) (UniProt P09038); test: basic fibroblast growth factor binding to printed compounds – biochemical, small-molecule microarray, 635/667 nm fluorescence, primary screen (AID 1133); conditions: FGF2, fluorescence 635/667, higher = more signal
Chain of Fibroblast growth factor 2 (Homo sapiens) (P09038 whole entry, looked up): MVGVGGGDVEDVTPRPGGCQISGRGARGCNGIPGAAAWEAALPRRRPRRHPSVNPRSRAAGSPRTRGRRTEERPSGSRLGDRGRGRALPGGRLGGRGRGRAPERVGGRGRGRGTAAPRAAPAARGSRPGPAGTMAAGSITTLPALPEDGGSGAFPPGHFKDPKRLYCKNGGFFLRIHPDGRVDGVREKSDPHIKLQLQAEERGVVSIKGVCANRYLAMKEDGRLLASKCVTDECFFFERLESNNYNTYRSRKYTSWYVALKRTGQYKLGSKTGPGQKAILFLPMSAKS

[17] = JC-1 mitochondrial potential readout, lung cancer cells – cell-based, A549, JC-1 fluorescence, basal, 24 h, 100 nL, profiling panel (AID 1138); conditions: higher = more signal;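 also: A549 lung adenocarcinoma cells under basal conditions with no added stimulus; test concentration not given here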
[18] = tested on: Lefty1; test: Lefty1 protein binding to printed compounds – biochemical, small-molecule microarray, 635/667 nm fluorescence, primary screen (AID 1139); conditions: fluorescence 635/667, higher = more signal
[19] = tested on: wheat germ agglutinin (Triticum aestivum), Alexa647-labelled; test: Alexa647-WGA lectin binding to printed small molecules – biochemical, small-molecule microarray, 635/667 nm fluorescence, artefact control for SMM control-protein annotation, profiling panel (AID 1140); conditions: WGA-A647 binding, 635 nm fluorescence, higher = more signal;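 also: score merges 667 nm feature emission with signal to noise over triplicate slides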
[20] = biological target: Luciferin 4-monooxygenase (Photinus pyralis) (UniProt P08659); test: inhibition of purified Photinus pyralis luciferase – biochemical, luminescence, purified enzyme, 2006 set, primary screen (AID 1141); conditions: purified firefly luciferase, SteadyGlo luminescence, 30 min; higher = more signal, called active from +8 up or from −8 down;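 also: cell-free assay with purified firefly luciferase at 100 ng per well in PBS; test concentration not given here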
Chain of Luciferin 4-monooxygenase (Photinus pyralis) (P08659 whole entry, looked up): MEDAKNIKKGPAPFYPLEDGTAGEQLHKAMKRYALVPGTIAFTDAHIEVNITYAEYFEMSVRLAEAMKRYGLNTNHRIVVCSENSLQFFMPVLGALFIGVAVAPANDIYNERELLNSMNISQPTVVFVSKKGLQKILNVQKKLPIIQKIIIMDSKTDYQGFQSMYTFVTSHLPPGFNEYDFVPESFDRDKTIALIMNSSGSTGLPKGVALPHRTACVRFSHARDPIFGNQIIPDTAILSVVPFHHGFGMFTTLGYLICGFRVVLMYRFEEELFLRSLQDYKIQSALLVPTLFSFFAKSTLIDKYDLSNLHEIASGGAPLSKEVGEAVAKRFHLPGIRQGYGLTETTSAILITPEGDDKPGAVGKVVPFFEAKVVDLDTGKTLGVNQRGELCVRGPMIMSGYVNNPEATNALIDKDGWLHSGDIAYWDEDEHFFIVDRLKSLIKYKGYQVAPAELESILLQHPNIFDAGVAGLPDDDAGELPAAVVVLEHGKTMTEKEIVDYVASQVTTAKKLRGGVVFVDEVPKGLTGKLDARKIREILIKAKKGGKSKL

SMILES	composite z-score [1]	composite Z-score [2]	composite z-score [3]	composite z-score [4]	composite z-score [5]	composite z-score [6]	composite z-score [7]	composite z-score [8]	composite z-score [9]	composite z-score [10]	composite z-score [11]	composite z-score [12]	composite z-score [13]	composite z-score [14]	composite z-score [15]	composite z-score [16]	z-score [17]	composite z-score [18]	composite z-score [19]	z-score [20]
CN1CCc2nc(-c3ccccc3)c(-c3ccccc3)cc2C1	0.0013	-0.341 (inactive)	-0.0343	-0.115	-0.132	-0.0596	-0.247	-0.23	0.58	0.486	0.532	0.26	0.163	0.547	0.397	0.325	0.0181	0.256	-0.0097	-0.133 (inactive)
C[C@H]1CC[C@H]2C(=O)O[C@H](CO)CN2[C@@H]1c1ccc(Br)cc1	0.167	0.436 (inactive)	0.0081	-0.124	-0.11	-0.0346	0.0438	0.424	0.229	-0.453	-0.15	0.015	0.638	0.0011	0.0723	0.103	0.69	0.353	-0.004	-0.19 (inactive)
CC(CCC(=O)OC[C@H]1O[C@H](C#Cc2ccccc2)C=C[C@@H]1Oc1ccc(C)cc1)=NOC(C)CN1CCCc2nc(C)c(C)cc21 (stereo not given in full)	0.412	-0.266 (inactive)	-0.0647	-0.0793	-0.0994	1.12	-0.114	1.14	0.281	0.924	1.09	0.886	0.659	0.564	0.686	0.507	0.238	0.596	0.418	0.0139 (inactive)
COC(=O)C1=C(C)N(Cc2ccccc2)C2=C3C(=O)OCC[C@@H]3[C@@](O)(C(=O)OC)C(=O)N2[C@@H]1c1ccccc1	-0.0298	-0.135 (inactive)	0.0182	-0.14	-0.085	0.132	-0.186	-0.0394	0.487	0.325	0.0356	0.0787	0.19	0.332	0.384	0.402	1.48	0.836	0.0974	-0.653 (inactive)
COc1ccc(O[C@H]2C=C[C@@H](c3ccccc3)O[C@@H]2CO)cc1	-0.311	-0.0521 (inactive)	0.0762	-0.104	0.131	-0.209	0.0797	-0.713	0.495	0.304	-0.457	-0.145	-0.363	-0.0957	0.36	0.363	0.319	0.479	-0.126	-0.162 (inactive)
CC(C)=CCCC(C)=CCON=C1C[C@@H](O)[C@@H](O)[C@@H]2[C@@H]3C(=O)N(Cc4ccc5c(c4)OCO5)C(=O)[C@@H]3CC[C@H]12	0.0686	-0.16 (inactive)	0.0568	0.428	0.389	1.17	0.206	0.945	0.957	-0.0491	0.364	0.838	-0.0613	0.855	0.779	0.613	-0.564	1.04	0.793	0.497 (inactive)
CC(CCN1CCCCc2nc(C)c(C)cc21)=NO[C@@H](C)c1cc(-c2c(C)cc(C)cc2C)no1	0.335	-0.0861 (inactive)	-0.231	-0.0904	-0.079	-0.257	0.197	-1.33	-0.734	-1.84	-0.335	-0.384	0.0796	-0.317	-0.673	-0.682	1.91	-0.315	-0.547	-1.49 (inactive)
O=C1C2=CC[C@H]3C(=O)N(Cc4ccccc4)C(=O)[C@H]3[C@H]2[C@H](O)[C@@H]2O[C@H]12	-0.356	0.0144 (inactive)	-0.199	-0.167	0.0372	-0.458	-0.11	0.085	0.343	-0.707	0.198	0.111	-0.36	0.739	-0.267	-0.022	-0.447	-0.423	0.254	-0.174 (inactive)
CC(CCN1CCCc2nc(C)c(C)cc21)=NO[C@H](C)c1cn([C@H](CO)Cc2ccccc2)nn1	0.177	0.271 (inactive)	0.159	-0.112	0.236	0.497	0.0249	1.28	0.618	-0.113	0.906	0.474	0.402	0.166	0.564	0.559	-0.776	0.931	0.108	0.0837 (inactive)
CC(=O)OC[C@H]1O[C@H](CCON=C(C)CCN2CCCc3nc(C)c(C)cc32)C=C[C@@H]1OC(C)=O	0.159	-0.01 (inactive)	0.121	-0.0482	0.416	0.214	0.926	1.29	0.662	0.672	1.22	1.14	0.835	0.441	1.15	0.664	-0.349	0.997	0.0722	0.591 (inactive)
O=C1C2=CC[C@H]3C(=O)N(c4ccc(F)cc4F)C(=O)[C@H]3[C@H]2[C@H](O)[C@@H]2O[C@H]12	0.0384	-0.778 (inactive)	-0.165	-0.118	-0.0649	-0.293	0.0054	0.339	0.783	0.469	0.0402	0.679	-0.059	0.0936	0.397	0.34	0.0712	0.616	-0.0273	-0.51 (inactive)
